# From PubChem BioAssay (Tox21)
# Calls of active or inactive are those of the source. The call rests on the fitted dose curve.
# Molecular target: Muscarinic acetylcholine receptor M1 (Homo sapiens) (UniProt P11229)
# Experiment: Cholinergic receptor muscarinic 1 (CHRM1) small molecule agonists, cell-based qHTS assay (AID 1963589); further: nearly all actives have a fitted effect of over 35% in size
# Settings: CHRM1-CHO cells, agonist mode, calcium flux fluorescence; series mostly up to 76.8 µM; activation: at the top concentration
# Description: National Center for Advancing Translational Sciences [NCATS]
# Division of Preclinical Innovation [DPI]
# U.S. Environmental Protection Agency [EPA]
# National Institutes of Environmental Health Sciences [NIEHS]
# National Toxicology Program [NTP]
# U.S. Food and Drug Administration [FDA]
# The CHRM1 is a muscarinic receptor. This receptor plays a crucial role in learning and memory processes and has long been identified as a promising therapeutic target for the improvement of cognitive decline in Alzheimer's disease (AD). The CHRM1-CHO cell line stably expressing human muscarinic acetylcholine receptor M1 (CHRM1) can be used for screening agonists and antagonists of interactions between CHRM1 and its ligands. The CHRM1-CHO Calcium Flux Assay is a homogeneous fluorescence-based assay for detecting the intracellular calcium level using FDSS kinetic plate reader system.
# CHRM1-CHO cells were dispensed at 1000 cells/3uL/well in 1536-well black-clear bottom plates using a Multidrop Dispenser. After the assay plates were incubated at a 37 C/5% CO2 incubator for 18 h, 3 uL of Dye Loading Buffer was transferred to the assay plate by a Flying Reagent Dispenser. The assay plates were incubated at 37 C for 1h. For agonist mode, 23 nL of compounds dissolved in DMSO, positive controls or DMSO only was transferred to the assay plate by a pin tool. […] Each test compound was measured at 15 concentrations in three independent runs.
# On the % scale 0 is the no-effect control and ±100 the full control effect.
# Muscarinic acetylcholine receptor M1 (Homo sapiens), sequence (P11229 whole entry, looked up): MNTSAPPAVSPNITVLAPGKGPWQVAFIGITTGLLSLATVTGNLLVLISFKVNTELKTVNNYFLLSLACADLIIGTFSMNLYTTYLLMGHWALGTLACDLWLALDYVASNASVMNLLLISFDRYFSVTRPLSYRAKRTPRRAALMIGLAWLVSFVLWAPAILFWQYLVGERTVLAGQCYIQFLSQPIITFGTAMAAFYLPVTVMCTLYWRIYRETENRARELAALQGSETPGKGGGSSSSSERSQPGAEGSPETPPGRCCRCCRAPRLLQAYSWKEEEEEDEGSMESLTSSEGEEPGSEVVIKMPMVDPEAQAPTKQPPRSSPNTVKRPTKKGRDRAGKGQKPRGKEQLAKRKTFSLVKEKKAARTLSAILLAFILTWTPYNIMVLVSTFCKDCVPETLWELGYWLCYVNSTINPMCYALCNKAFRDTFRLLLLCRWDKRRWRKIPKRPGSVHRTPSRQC
row,SMILES,activation
1,CCCS(=O)c1ccc2nc(NC(=O)OC)[nH]c2c1 (stereo not given),-0.154% [at 35.3 µM] (inactive)
2,CC(C)=CC(=O)O,0.438% (inactive)
3,CCCCCC(C)N (stereo not given),3.06% [at 35.3 µM] (inactive)
4,CC(=O)CC(=O)Nc1ccc(C)cc1C,-0.752% (inactive)
5,Cc1cccc(C)c1C,0.0877% (inactive)
6,C[C@@H]1O[C@@H](O[C@@H]2[C@@H](O)[C@H](OCCc3ccc(O)c(O)c3)O[C@H](CO[C@@H]3O[C@H](CO)[C@@H](O)[C@H](O)[C@H]3O)[C@H]2OC(=O)/C=C/c2ccc(O)c(O)c2)[C@H](O)[C@H](O)[C@H]1O,0.719% (inactive)
7,CCOc1ccccc1O,0.547% (inactive)
8,N[C@H]1CN(c2c(F)cc3c(=O)c(C(=O)O)cn(C4C[C@H]4F)c3c2Cl)CC12CC2 (stereo not given in full),-0.793% [at 35.3 µM] (inactive)
9,COc1c(N2C[C@@H]3CCCN[C@@H]3C2)c(F)cc2c(=O)c(C(=O)O)cn(C3CC3)c12,-0.389% [at 35.3 µM] (inactive)
10,CCCCCCCC,0.275% (inactive)
11,Cc1c(C)c([N+](=O)[O-])c(C(C)(C)C)c([N+](=O)[O-])c1C,-0.658% (inactive)
12,CC(C)(C)C(=O)C(=O)O,-0.436% (inactive)
13,Nc1nc(N)c(-c2ccccc2)s1,-0.957% [at 35.3 µM] (inactive)
14,Cc1c(C)c2c(c(C)c1OC(=O)CCC(=O)OCCO)CC[C@@](C)(CCC[C@H](C)CCC[C@H](C)CCCC(C)C)O2,-0.0326% [at 35.3 µM] (inactive)
15,CCOC(=O)Cn1cccc1-c1nc(-c2ccc(OC)cc2)c(-c2ccc(OC)cc2)s1,1.85% [at 35.3 µM] (inactive)
16,CCCCC(=O)OCC(=O)[C@H]1[C@H](C)C[C@H]2[C@@H]3C[C@H](F)C4=CC(=O)C=C[C@]4(C)[C@@]3(F)[C@@H](O)C[C@@]21C,-0.609% [at 35.3 µM] (inactive)
17,CCCCOCCOC(=O)COc1cc(Cl)c(Cl)cc1Cl,-0.696% (inactive)
18,CCCCCCCCN1CCCC1=O,-0.66% (inactive)
19,COc1cc2c(cc1OC)C(=O)CC2,0.0023% [at 35.3 µM] (inactive)
20,CCOC(=O)[C@H](C)O,-0.0233% (inactive)

row,SMILES,activation
1,O=C1Nc2cc(Cl)ccc2Oc2ccccc21,4.56% [at 35.3 µM] (inactive)
2,CCCCCCCCCCCC(=O)Cl,-0.492% (inactive)
3,CC(C)(C)C(=O)Oc1ccc(S(=O)(=O)Nc2ccccc2C(=O)NCC(=O)O)cc1,-0.0343% [at 35.3 µM] (inactive)
4,COC(C)OC,0.519% (inactive)
5,CCOC(=O)Oc1ccc(CCNC(=O)[C@H](CCSC)NC(C)=O)cc1OC(=O)OCC,-0.453% [at 35.3 µM] (inactive)
6,Cc1ccc(-n2nc(C(C)(C)C)cc2NC(=O)Nc2ccc(OCCN3CCOCC3)c3ccccc23)cc1,-1.21% [at 35.3 µM] (inactive)
7,COCCO,0.13% (inactive)
8,CCCCCC[C@@H](CCC)C(=O)O,-0.461% [at 35.3 µM] (inactive)
9,O=C1OC(=O)C2CCCCC12 (stereo not given),2.32% (inactive)
10,O=C1CCCC(=O)C1,-0.166% (inactive)
11,O=C(Nc1cccc2c(=O)cc(-c3nn[nH]n3)oc12)c1ccc(OCCCCc2ccccc2)cc1,3.94% [at 35.3 µM] (inactive)
12,C/C=C(\C)C#N,-0.341% (inactive)
13,CCOc1ccccc1N,-0.133% (inactive)
14,O=C1c2ccccc2S(=O)(=O)N1CCCCN1CCN(c2ncccn2)CC1,-0.339% [at 35.3 µM] (inactive)
15,Cc1c(Cn2ccnc2)c2ccccc2n1CCC(=O)O,0.0995% [at 35.3 µM] (inactive)
16,Cc1cc2c(cc1S(N)(=O)=O)S(=O)(=O)CCC2,0.0082% [at 35.3 µM] (inactive)
17,O=Cc1cccc(Br)c1,-0.379% (inactive)
18,C=C(C)C(=O)OCCCC,-0.0167% (inactive)
19,Brc1ccc(-c2ccccc2)cc1,0.821% (inactive)
20,CC(C)(C#N)Nc1nc(Cl)nc(NC2CC2)n1,-0.608% (inactive)
